# Measured values: PubChem BioAssay AID687016 (The Scripps Research Institute Molecular Screening Center, 2013)
# In all, about 370,000 compounds went through this assay and about 2,800 (0.76%) were called active. The list comes from a sample in which actives are over-represented; it also holds similar structures and randomly drawn compounds. Unmarked numbers belong to inactive results. No stated cut-off is given here; in the data, active means inhibition above about 21%; inactive means the rest.
# Target: E3 ubiquitin-protein ligase UHRF1 (Homo sapiens) (UniProt Q96T88)
# Sequence (Q96T88 whole entry, looked up, the tested form may be a part): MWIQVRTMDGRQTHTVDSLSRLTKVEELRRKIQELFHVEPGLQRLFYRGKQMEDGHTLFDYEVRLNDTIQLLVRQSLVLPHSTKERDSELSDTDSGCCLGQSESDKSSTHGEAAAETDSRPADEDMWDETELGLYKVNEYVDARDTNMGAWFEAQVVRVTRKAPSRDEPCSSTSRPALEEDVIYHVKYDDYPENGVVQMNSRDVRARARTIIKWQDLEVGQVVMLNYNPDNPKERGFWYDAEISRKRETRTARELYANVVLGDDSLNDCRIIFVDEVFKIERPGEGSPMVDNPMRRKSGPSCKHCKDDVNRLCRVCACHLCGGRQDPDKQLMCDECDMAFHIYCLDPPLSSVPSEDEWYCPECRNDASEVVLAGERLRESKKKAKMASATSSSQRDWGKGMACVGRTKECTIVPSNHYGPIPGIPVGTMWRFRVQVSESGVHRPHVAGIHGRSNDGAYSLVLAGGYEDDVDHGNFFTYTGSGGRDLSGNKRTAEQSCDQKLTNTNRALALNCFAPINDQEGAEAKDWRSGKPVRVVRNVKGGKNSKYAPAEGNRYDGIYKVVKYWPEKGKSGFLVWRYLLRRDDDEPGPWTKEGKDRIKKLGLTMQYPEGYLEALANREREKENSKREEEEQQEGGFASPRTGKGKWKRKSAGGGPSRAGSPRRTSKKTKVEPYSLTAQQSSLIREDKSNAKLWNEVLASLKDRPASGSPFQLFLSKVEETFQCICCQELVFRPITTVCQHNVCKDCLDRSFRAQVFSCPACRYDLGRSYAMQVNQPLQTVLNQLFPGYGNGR
# Experiment: blockers of UHRF1 binding to methyl-oligo – biochemical, TR-FRET, human UHRF1, single concentration, counter-screen for MBD2 inhibitor project, primary screen (AID 687016);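 further: UHRF1 SRA domain binding a hemimethylated CpG hairpin DNA probe; 0% = median of test compound wells and 100% = reference inhibitor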
# Details: UHRF1 binding to methylated oligo, at 4.4 µM, stronger effect = higher value
row,Structure (SMILES),inhibition
1,CC(NCc1ccco1)C(=O)N1CCCCC1 (stereo unspecified),0.03%
2,O=C(CCCCCN1C(=O)C2C3C=CC(C3)C2C1=O)Nc1ccccn1 (stereo unspecified),-0.7%
3,CCOC(=O)N1CCN(Cc2nc3c(c(=O)n(C)c(=O)n3C)n2Cc2ccccc2)CC1,1.75%
4,COc1ccccc1CCNC(=O)C1CCN(c2nc(C)cc(C)n2)CC1,2.65%
5,Cc1noc(C)c1NC(=O)Nc1cccc2c1O[C@H](CN(C)C(=O)Nc1ccccc1)[C@@H](C)CN([C@H](C)CO)C2=O,-2.78%
6,Cc1noc(C)c1NC(=O)Nc1ccc2c(c1)C(=O)N([C@H](C)CO)C[C@H](C)[C@@H](CN(C)C(=O)Nc1ccccc1)O2,22.9% (active)
7,COc1ccc(COC[C@H](CC(C)C)N2CCN(C(=O)c3cccc(C(F)(F)F)c3)CCC2=O)cc1,21.1% (active)
8,Cc1c(C=O)n(C)n(-c2ccccc2)c1=O,25.1% (active)
9,O=C(COc1ccccc1)Nc1ccc(N2CCN(C(=O)c3cccs3)CC2)cc1,44.9% (active)
10,C=CCN1C(=O)[C@@H](CC(=O)N2CCN(C(=O)OCC)CC2)[C@]2(C(=O)OCC)CCCCC/C=C/12,0.51%
11,CCCCN1C(=O)C(CC(=O)NCc2cccs2)CC(C(=O)N2CCCCCC2)=C1C (stereo unspecified),-0.83%
12,Cc1ccsc1-c1cc(C(=O)O)c2c(ccc3ccccc32)n1,-2.73%
13,O=C(O)CCCn1cc(NC(=O)COc2cccc(Cl)c2)cn1,5.22%
14,O=C(NCc1ccc(Cl)cc1)NCc1ccc(Cl)cc1,24.9% (active)
15,O=C(OC12CCCN(C1)/C(=C/c1ccccc1)C2)c1ccco1 (stereo unspecified),3.41%
16,COc1ccccc1Cc1c(-c2ccc(Cl)cc2)nc2ccc(Cl)cn12,-0.13%
17,O=C(CN1C(=O)NC2(CCCC2)C1=O)OCCOc1ccc(F)cc1,0.11%
18,COc1cccc(C(=O)NC(=O)Nc2nc(C)cc(C(F)(F)F)n2)c1,0.01%
19,Nn1c(SCC(=O)Nc2ccc(S(N)(=O)=O)cc2)nnc1-c1n[nH]c2c1CCC2,0.51%
20,Cc1cccc(NC(=O)CSc2nnc(CCCCCNC(=O)OC(C)(C)C)o2)c1C,34.9% (active)
21,CC(c1ccc(N)cc1)c1cn(C)c2ccccc12 (stereo unspecified),2.19%

row,Structure (SMILES),inhibition
1,O=[N+]([O-])c1ccc(COc2ccccc2CN2CCOCC2)cc1,-1.96%
2,CC(=O)c1cccc(-c2cnc3c(NC=O)cc(-c4ccc(N(C)C)cc4)cn23)c1,31.6% (active)
3,Cc1ccc(S(=O)(=O)n2cnc3ccccc32)c(C)c1,8.08%
4,Clc1ccc(-n2c(COc3ccccc3)nnc2SCc2nc3ccccc3[nH]2)cc1,-1.31%
5,Cc1ccc(-n2c(SCC(=O)Nc3ccc(S(=O)(=O)Nc4nccs4)cc3)nnc2-c2ccncc2)cc1,-0.73%
6,COC(=O)[C@]12C[C@H](CC(=O)N3CCN(C(=O)C4CC4)CC3)C(=O)N(CCC3=CCCCC3)C1=C[C@H](C(C)C)O[C@@H]2C1CC1,-0.03%
7,Cc1ccc(C)c(NC(=O)CCS(=O)(=O)c2ccccc2)c1,5.41%
8,C=C1C(C(C)C)N(C)C2=NC(c3ccccc3)CC(=O)N12 (stereo unspecified),-0.97%
9,COC(=O)C12C=C3CC(c4ccccc4)=C3C(=O)N1Cc1[nH]c3ccccc3c1C2 (stereo unspecified),-0.85%
10,CCOC(=O)/C(=N\Nc1cc(Cl)ccc1Cl)N1CCN(C)CC1,-0.04%
11,CCCCn1c(N)c(N(CC(C)C)C(=O)c2cnc(C)cn2)c(=O)[nH]c1=O,-0.01%
12,C=CCN(Cc1ccc2c(c1)OCO2)C(C#CC1CC1)C(C)(C)C (stereo unspecified),1.41%
13,COc1ccc(C(=O)OCC(=O)c2ccc(C)c(S(=O)(=O)N3CCOCC3)c2)cc1OC,-0.9%
14,CC(C)CC1C(=O)N(Cc2cn(CC3CCCCC3)nn2)CCS(=O)(=O)N1Cc1ccc(-c2ccc(Cl)cc2)cc1 (stereo unspecified),-1.68%
15,CC(C)(C)Cc1c(C2CCCCC2)nc2ccc(Br)cn12,0.2%
16,O=C(OCC(=O)N1CCN(c2ccccc2)CC1)c1ccc([N+](=O)[O-])s1,-3.28%
17,CC(CN1CCOCC1)c1ccccc1 (stereo unspecified),55.2% (active)
18,CC(C)c1ccc(C2C(C#N)=C(N)Oc3c2oc(CO)cc3=O)cc1 (stereo unspecified),-3.69%
19,O=C(NCCCNC(=O)c1ccccc1Cl)c1cnccn1,4.5%
20,CCOc1ccc(NC(=O)c2ccc(NC(=O)COC(=O)c3ccc(NC(=O)CC#N)cc3)cc2)cc1,23.6% (active)
